Inconclusive results are not listed. Entries that show only a call come without a potency. The source made the active and inactive calls. Calls come from the whole dose curve; tested in HEK293 reporter line.
Potency is the fitted concentration of half-maximal effect.

This experiment in a line: qHTS for Inhibitors of the Functional Ribonucleoprotein Complex (vRNP) of Lassa (LASV) Arenavirus: Viability assay - alamar blue signal for LASV Primary Screen (AID 1347083). Note: nearly all actives have a fitted effect of over 80% in size. The note with it: cell viability, alamar blue fluorescence (LASV minigenome counter-screen); series mostly up to 57.5 µM. On the technique in general: qHTS replaces the single test concentration by a dilution series.
`CSC(=S)NCc1c[nH]c2ccccc12`: the Potency result is “inactive”.
The same measure, in the same setting: in the case of `CC1OC(Oc2ccc3ccc(=O)oc3c2-c2c(O)ccc3cc(Oc4ccc5ccc(=O)oc5c4)c(=O)oc23)C(O)C(O)C1O` (centres undefined) it was “inactive”; in that of `CCCCC(C=O)NC(=O)C(CC(C)C)NC(=O)OCc1ccccc1` (centres undefined), “inactive”; in that of `COc1c2c(c(OC)c3c1c(=O)c1ccccc1n3C)OCO2`, “inactive”.
With `CC1=CC(=O)OC2CC3OC4C[C@@H](C)C5OC6CC7O[C@]8(C)C/C=C\C9OC%10CC%11OC(CC(C)CO)CC(O)[C@]%11(C)OC%10CC9OC8C[C@]7(C)O[C@]6(C)CCC5OC4C[C@]3(C)OC12` (some centres undefined), the Potency entry was “inactive”.
Consider `CC1=CCC[C@@H]2[C@@](C)(CC/C(C)=C/C(=O)O)[C@H](C)CC[C@@]12C`, for which the Potency result is “inactive”.
The same measure, in the same setting: in the case of `C=C[C@]1(C)C=C2C(=O)[C@@]3(O)OC(=O)[C@@]4(CCCC(C)(C)[C@H]34)[C@@]2(O)CC1` it was “inactive”; in that of `O=C1CCCCCCCCCCCCCCCO1`, “inactive”.
Take `CCCCC[C@H](O)/C=C/C=C/C/C=C\CCCC(=O)O`: the activity change, negative = reduced viability is -19.5% [at 0.757 µM] (inactive).
With `CC(=O)O[C@]1(C(C)=O)CC[C@@H]2[C@@H]3C[C@H](C)C4=CC(=O)CC[C@]4(C)[C@H]3CC[C@@]21C`, the Potency entry is “inactive”.
For the compound `COc1cc(=O)n(C)c2c(OCC3OC(C)(C)OC3(C)C)cccc12` (centres undefined), the Potency result is “inactive”.
Still for that read-out and setting: the same measure for `C=CC(C)(C)O[C@@H]1O[C@H](CO)[C@@H](O)[C@H](O)[C@H]1O`: “inactive”; for `CC(C)NC[C@@H](C(=O)N1CCN(c2ncnc3c2[C@H](C)C[C@H]3O)CC1)c1ccc(Cl)cc1`: 243 nM (active).
Same read-out and setting: the same measure for `CC1(C)C=Cc2c(c3c(c4c(=O)c(-c5ccc(O)cc5)coc24)OC(C)(C)CC3)O1`: “inactive”.

(Values after PubChem BioAssay (NCATS).)
